Screening results from PubChem.
Only some compounds are listed: those with a hit (about 4.1% of all), similar ones and a draw of the others.
Casp6 inh: caspase-6 (human) enzyme inhibition; P55212; purified caspase-6, Z-VEID-R110 cleavage fluorescence; inhibition, % at 12.5 µM; 350,000 compounds, 0.53% hits; AID 686996;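 active = mean inhibition across replicates at least about 35%, with every replicate also reaching that limit, limit read from the data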;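 also: 0% = median of neutral control wells and 100% = no fluorescence left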
ALR H2O2 inh: blocks human ALR sulfhydryl oxidase activity | AID 485317 | purified ALR, DTT oxidation, H2O2 HRP-luminol luminescence | inhibition, % (concentration not given with the values) | 290,000 compounds, 3.8% hits | P55789;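 active = mean replicate inhibition above about 79%, with every replicate also reaching it, limit read from the data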
PglD DTNB: PglD (C. jejuni) enzyme inhibition; purified PglD enzyme, DTNB colorimetric CoA detection; inhibition, % at 12.5 µM; 360,000 compounds, 0.098% hits; AID 602405; in the data active = inhibition above about 16%, passing the limit was not always enough
Env fusion inh: blocks HIV Env-driven cell-cell fusion; HeLa-JRFL Env/CEM21 cell fusion, luciferase; inhibition, % at 12.3 µM; 360,000 compounds, 1.1% hits;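 active = mean replicate inhibition score of at least 50 and every replicate individually at or above 50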;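 also: 0% = plate neutral controls and 100% = maraviroc near 300 nM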
NSD2 HMT inh: NSD2 (human) methyltransferase inhibition; NSD2 peptide methylation, AlphaScreen, 120 min; inhibition, % at 12.5 µM; O96028; 310,000 compounds, 0.54% hits; in the data active = inhibition above about 50%
Target sequence (O96028 whole entry, looked up): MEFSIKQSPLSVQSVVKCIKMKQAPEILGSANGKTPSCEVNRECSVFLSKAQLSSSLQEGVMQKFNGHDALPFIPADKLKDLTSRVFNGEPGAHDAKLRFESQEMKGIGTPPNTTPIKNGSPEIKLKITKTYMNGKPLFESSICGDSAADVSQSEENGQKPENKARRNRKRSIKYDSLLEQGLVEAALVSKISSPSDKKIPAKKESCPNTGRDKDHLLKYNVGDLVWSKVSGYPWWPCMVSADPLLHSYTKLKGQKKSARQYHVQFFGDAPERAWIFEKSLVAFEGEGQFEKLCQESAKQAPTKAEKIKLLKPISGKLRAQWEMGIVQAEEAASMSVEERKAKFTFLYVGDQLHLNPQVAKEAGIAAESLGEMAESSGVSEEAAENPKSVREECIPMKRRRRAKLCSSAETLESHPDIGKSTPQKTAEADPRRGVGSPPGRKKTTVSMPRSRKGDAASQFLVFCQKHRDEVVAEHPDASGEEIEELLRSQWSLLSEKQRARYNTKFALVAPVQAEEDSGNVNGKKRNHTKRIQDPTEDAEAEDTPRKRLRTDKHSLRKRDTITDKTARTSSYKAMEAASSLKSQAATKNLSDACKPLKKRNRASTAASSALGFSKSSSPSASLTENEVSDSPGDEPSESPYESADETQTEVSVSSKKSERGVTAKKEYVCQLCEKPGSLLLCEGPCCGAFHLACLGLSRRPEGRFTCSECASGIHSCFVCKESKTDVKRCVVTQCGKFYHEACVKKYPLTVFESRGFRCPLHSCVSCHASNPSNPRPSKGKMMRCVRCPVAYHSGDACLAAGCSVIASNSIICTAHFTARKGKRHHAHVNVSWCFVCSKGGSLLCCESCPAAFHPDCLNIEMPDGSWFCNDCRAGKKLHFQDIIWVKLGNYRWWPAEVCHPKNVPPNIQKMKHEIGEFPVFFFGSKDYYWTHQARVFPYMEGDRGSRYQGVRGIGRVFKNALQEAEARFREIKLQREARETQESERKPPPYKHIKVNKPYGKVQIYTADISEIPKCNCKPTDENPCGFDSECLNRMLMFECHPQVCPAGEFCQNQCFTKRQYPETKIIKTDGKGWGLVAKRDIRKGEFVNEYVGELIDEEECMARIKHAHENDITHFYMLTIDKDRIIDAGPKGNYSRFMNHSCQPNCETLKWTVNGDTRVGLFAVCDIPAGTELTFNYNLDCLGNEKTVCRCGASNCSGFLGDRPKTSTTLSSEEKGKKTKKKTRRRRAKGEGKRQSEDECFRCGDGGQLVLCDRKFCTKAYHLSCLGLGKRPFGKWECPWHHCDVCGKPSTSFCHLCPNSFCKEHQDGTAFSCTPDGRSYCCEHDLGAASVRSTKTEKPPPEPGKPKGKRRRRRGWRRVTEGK
CFTR F508del cor: CFTR F508del correction in bronchial cells; CFBE cells, YFP halide quenching; stimulated with forskolin plus potentiator P3; % fluorescence drop versus neutral controls; activity (quench increase), % at 7.58 µM; 350,000 compounds, 0.36% hits; AID 720511;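 active = mean added fluorescence quench of at least 8% versus neutral control, with both replicates also reaching 8%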;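 also: cells transiently co-express mutant CFTR-F508del with the halide-sensitive YFP; corrector assay measuring rescue of mutant channel to the surface after 24 h compound exposure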
Starred values were filed as active, the others as inactive; [ ] = remark or other dose.

Screening Cn1ncc(Cl)c1C(=O)N1CCN(c2ccc(Cl)c(Cl)c2)CC1 returned Casp6 inh 2, ALR H2O2 inh -7, PglD DTNB 3, Env fusion inh 16, NSD2 HMT inh -1 and CFTR F508del cor -1.
Screening N#CCCN(C(=O)CSc1ccc2c(c1)OCCO2)c1ccccc1 returned ALR H2O2 inh 89*, PglD DTNB -4, Env fusion inh -126 and NSD2 HMT inh -1.
Screening O=C(/C=C/c1ccccc1)OCC(=O)N1CCCC1 returned Casp6 inh -2, PglD DTNB -3, NSD2 HMT inh 7 and CFTR F508del cor 0.
CN(C)CCCn1c(SCC(=O)Nc2nc(-c3cccc(Br)c3)cs2)nc2ccccc2c1=O was read as Casp6 inh -11, ALR H2O2 inh 99*, PglD DTNB 0, Env fusion inh -15, NSD2 HMT inh 6 and CFTR F508del cor -4.
`CCCNC(=O)N1CCC2(CC1)CN(C(C)=O)[C@H](CO)c1c2c2ccc(OC)cc2n1C` gave CFTR F508del cor -2.
`C[C@@H]1CCCCO[C@@H](CN(C)Cc2ccccc2)[C@H](C)CN([C@@H](C)CO)C(=O)c2cc(NC(=O)Nc3ccc(F)cc3)ccc2O1` gave Casp6 inh 1, PglD DTNB -3, Env fusion inh -20[16.7 µM] and CFTR F508del cor 0.
CN1C(=O)c2cc(NC(=O)c3ccc(Cl)cc3)ccc2OC[C@@H]2O[C@H](CC(=O)O)CC[C@@H]21 was read as PglD DTNB 1, Env fusion inh 1[16.7 µM] and CFTR F508del cor 0.
O=[N+]([O-])c1ccc(-c2cn(-c3ccccc3F)c(=S)[nH]2)cc1 was read as Casp6 inh 1, ALR H2O2 inh 84*, Env fusion inh -2, NSD2 HMT inh -2 and CFTR F508del cor -2.
For CN1C(=O)c2cc(NC(=O)C3CCCC3)ccc2OC[C@H]2O[C@@H](CC(=O)NCC(F)(F)F)CC[C@H]21 the results were Casp6 inh 1, PglD DTNB 0 and CFTR F508del cor 0.
Screening O=C(NCc1cccnc1)c1c[nH]c2cc3c(cc2c1=O)OCCO3 returned ALR H2O2 inh -1, PglD DTNB -2 and Env fusion inh 75*.
For C[C@H]1CN([C@@H](C)CO)C(=O)c2cc(NC(=O)C3CCCCC3)ccc2O[C@H]1CN(C)C the results were Casp6 inh -2, PglD DTNB -3, Env fusion inh -15[16.7 µM] and CFTR F508del cor -2.
Screening Cc1cc(OCC(=O)NCC(c2cccs2)N2CCOCC2)ccc1C(C)C (stereo unspecified) returned Casp6 inh 1, ALR H2O2 inh 0, PglD DTNB -4, Env fusion inh 59*, NSD2 HMT inh 2 and CFTR F508del cor -6.
`CCCNC(=O)N1C[C@@H](C)[C@@H](OC)CN(C)C(=O)c2cc(NS(C)(=O)=O)ccc2OC[C@H]1C` gave Casp6 inh 3, PglD DTNB -1, Env fusion inh 13[16.7 µM] and CFTR F508del cor 3.
`C[C@@H]1O[C@@H](OC[C@H]2O[C@@H](Oc3c(-c4ccc(O)c(O)c4)oc4cc(O)cc(O)c4c3=O)[C@H](O)[C@@H](O)[C@@H]2O)[C@H](O)[C@H](O)[C@H]1O` gave Casp6 inh 3, ALR H2O2 inh 99*, PglD DTNB -4, Env fusion inh -18 and CFTR F508del cor 4.
`CC(c1ccccc1)n1c(-c2ccccc2F)n[nH]c1=S` (stereo unspecified) gave Casp6 inh -1, ALR H2O2 inh 21, PglD DTNB -7, Env fusion inh 0, NSD2 HMT inh 1 and CFTR F508del cor 3.
Screening Cc1cc(Nc2ccccc2)n(CCO)n1 returned ALR H2O2 inh 99*, PglD DTNB 3, Env fusion inh 5 and NSD2 HMT inh 0.
C=C(C)CN=c1scc(C)n1/N=C/c1ccco1 was read as ALR H2O2 inh 99*, PglD DTNB 11, Env fusion inh -70 and NSD2 HMT inh -2.
`O=C(c1cccc(F)c1)N1CCN=C1SCc1cccnc1` gave Casp6 inh -2, ALR H2O2 inh 100*, PglD DTNB -3, Env fusion inh 7 and CFTR F508del cor -4.
Cc1ccc2nc(-c3ccc(NS(C)(=O)=O)cc3)cc(-c3ccccc3)c2c1 was read as Casp6 inh -2, ALR H2O2 inh -4, PglD DTNB -3, NSD2 HMT inh -3 and CFTR F508del cor 0.
`O=C(NC[C@@H]1CC[C@@H]2[C@@H](CN2C(=O)CN2CCOCC2)O1)NC1CCCCC1` gave Casp6 inh 3 and CFTR F508del cor 0.
For CCOc1c(C)cnc2c1c(=O)n(Cc1ccc(Cl)cc1)c(=O)n2C the results were Casp6 inh 3, ALR H2O2 inh -1, PglD DTNB 2, Env fusion inh 85*, NSD2 HMT inh -5 and CFTR F508del cor 1.
c1ccc(CCN(Cc2ccccc2)Cc2nc(C3CC3)no2)cc1 was read as Casp6 inh 1, ALR H2O2 inh -3, Env fusion inh 2, NSD2 HMT inh -1 and CFTR F508del cor 8.9*.
Screening N#C/C(=C\c1ccc(O)c(O)c1)C(=O)Nc1ccccc1 returned Casp6 inh 18, ALR H2O2 inh 99*, PglD DTNB -2, Env fusion inh -1 and CFTR F508del cor 5.
CCN(CC)c1ccc(NC(=O)CNCc2ccccc2Cl)c(C)c1 was read as Casp6 inh 0, ALR H2O2 inh 99*, PglD DTNB -5, Env fusion inh 19, NSD2 HMT inh 20 and CFTR F508del cor -1.
Screening CC=Cc1ccc2n(c1=O)C[C@@H]1[C@@H](CO)[C@H](C(=O)N[C@@H](C)c3ccccc3)N(C)[C@H]21 (mixture of isomers) returned Casp6 inh 0, PglD DTNB -4 and CFTR F508del cor -2.
Cc1ccccc1/C=N\NC(=O)c1ccc(Cn2cccn2)o1 was read as ALR H2O2 inh -6 and NSD2 HMT inh -2.
`CO[C@@H]1CN(C)C(=O)c2cc(NS(=O)(=O)c3ccc(-c4ccccc4)cc3)ccc2OC[C@H](C)NC[C@@H]1C` gave Casp6 inh 1, PglD DTNB -2, Env fusion inh 1[16.7 µM] and CFTR F508del cor -2.
Screening COCCNC(=S)N/N=C/c1ccc(N2CCOCC2)cc1 returned Casp6 inh -1, ALR H2O2 inh 99*, PglD DTNB -13, Env fusion inh 13, NSD2 HMT inh 42 and CFTR F508del cor 6.
Screening O=C1C(=Cc2ccco2)CCCC1=Cc1ccco1 returned Casp6 inh 72*, PglD DTNB -5, Env fusion inh -244, NSD2 HMT inh 22 and CFTR F508del cor 0.
Screening Cc1ccccc1NCCC(=O)Nc1ccc(Cl)cc1 returned Casp6 inh -1, ALR H2O2 inh 98*, PglD DTNB -1, Env fusion inh -4, NSD2 HMT inh 3 and CFTR F508del cor 2.
For O=c1[nH][nH]c2c([N+](=O)[O-])ccc(F)c12 the results were Casp6 inh 66*, Env fusion inh 13, NSD2 HMT inh 22 and CFTR F508del cor -1.
